This note sets out measurements from PubChem BioAssay (NCI).

About 83,000 compounds went through this panel and 20% of them were active in at least one assay; those are over-represented in the sample as a whole.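 96-well plates, one dose, 48 hours. Percent growth reported; active if below 10.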 Active and inactive are the calls of the source.

This assay has as its system OVCAR-8 ovarian. Kind of assay: NCI-60 one-dose screen, 48 h (100 = growth as untreated, 0 = no growth, -100 = all killed). The note with it: 10 µM unless noted. The method, then: Growth inhibition of the OVCAR-8 human tumor cell line is measured as a screen for anti-cancer activity. Cells are grown in 96 well plates and exposed to the test compound for 48 hours. Compounds are tested at a single concentration, which is 10^-5 M for most compounds. The reported endpoint is percent growth (GI% or GIPRCNT), where numbers from 0 - 100% represent growth inhibition, and numbers from -100% - 0 represent cell death. For example, a value of 40 represents 60% growth inhibition. A value of 0 means no net growth occurred over the course of the experiment. A value of -40 indicates 40% of cells at the beginning of the experiment died by the end of the experiment. A value of -100 means all cells are dead at the end of the experiment.
NCI-60 Human Tumor Cell Lines Screen was performed using the standard one-dose NCI protocol, which is described in more detail at https://dtp.cancer.gov/discovery_development/nci-60/default.htm.
Compounds with GIPRCNT values below 10 were considered active. Activity score was based on GIPRCNT using the following formula: […]
Score is 0 for GIPRCNT values of 100 or above, 50 for GIPRCNT values of 0, and 100 for GIPRCNT values of -100.
As to `C#CC(O)c1ccccc1` (stereo not given), the growth is 103% (inactive). On to `NC(CCl)=NCC12CC3CC(CC(C3)C1)C2`, for which the growth is -26.8% (active). In the case of `CCOP(=O)(OCC)/C(=C\N1C(=O)CC(=O)NC1=S)C(=O)OC`, the growth is 97.6% (inactive). Then `CCN(CC)c1ccc2nc3ccc(N=Nc4ccc(N(C)C)cc4)cc3[n+](-c3ccccc3)c2c1`, with 5.08% (active). `C=C(C)COc1ccc(C(C)(C)C)cc1`: the growth was 95.4% (inactive). For `CN(C)c1ncnc2c1cnn2C` the value was 94.7% (inactive); for `C=CCC(OC(C)=O)c1ccc(C(C)C)cc1` (stereo not given), 105% (inactive). `CCCCNC(=O)c1ccc(OCC)cc1`: the growth is 103% (inactive). Regarding `NC(CO)(CO)c1ccccc1`, the growth is 103% (inactive). Then `Ic1cccs1`, with 99.2% (inactive); and `O=c1nc(Nc2cccc(Cl)c2)oc2cc(Cl)oc(=O)c12`, with 62.9% (inactive); and `O=C(c1ccccc1O)N1CCCC1`, with 99.3% (inactive). For the molecule `Cc1ccc[n+](CCC(N)=O)c1`, the growth is 103% (inactive). Then `O=C(c1cccc(C(=O)c2ccc3c4c(cccc24)C(=O)N(c2ccccc2)C3=O)c1)c1ccc2c3c(cccc13)C(=O)N(c1ccccc1)C2=O`, with 88.8% (inactive). For `NC(=O)OCCO` the value was 104% (inactive). With `CCCCNc1ccc(-c2ccc(NCCCC)cc2)cc1`, the growth was 82.1% (inactive). As for `C=C1CC2(OC1=O)C(=O)N(C)c1ccc(I)cc12` (stereo not given), the growth was -8.98% (active).

For `Cc1cc(CC(=O)NCCO)n(CCO)c(=O)c1`, the growth is 103% (inactive).

`N=C(N)c1nn(C2OC(CO)C(O)C2O)c2nc[nH]c(=O)c12` (stereo not given): the growth was 7.8% (active). Then `C=CCC(OC(C)=O)c1ccc(OC)c(OC)c1` (stereo not given), with 96.7% (inactive); and `Cc1cc(Nc2ccc3c(c2)OCO3)c2cc3c(cc2n1)OCO3`, with 25.7% (inactive); and `CN(C)Cc1ccccn1`, with 101% (inactive). Regarding `O=c1cc(Cl)nc2ccccn12`, the growth is 110% (inactive). Then `CC1CN(CCO)CC(C)O1` (stereo not given), with 107% (inactive); and `O=C(O)C1CSC(c2ccccc2)N1` (stereo not given), with 106% (inactive).

For `Cc1ccc(S(=O)(=O)Oc2ccc3sc4c(CO)ccc(NCCN(C)C)c4c(=O)c3c2)cc1`, the growth was -73.3% [100 µM] (active).

For the molecule `CCOP(=O)(NC(c1ccccc1)c1ccccc1)OCC`, the growth was 98.1% (inactive).

`CC(=O)NC(CCc1ccc(Cl)c(Cl)c1)c1cccc(O)c(=O)c1` (stereo not given): the growth was 13.9% (inactive). For `Clc1ccc(C(SCc2ccccc2)SCc2ccccc2)cc1` the value was 95.5% (inactive); for `COc1ccc(NNS(=O)(=O)O)cc1`, 98.4% (inactive).

As for `NC(=S)c1c(N)n(C2OC(CO)C(O)C2O)c2ncnc(N)c12` (stereo not given), the growth is -10.3% (active). Then `CN(C)c1ccc2nc3ccc(=[N+](C)C)cc-3oc2c1`, with 8.48% (active); and `NCCCN1CCCC1=O`, with 97.5% (inactive). For the molecule `CCC(C)c1c(N)n(S(=O)(=O)c2ccc(C)cc2)oc1=O` (stereo not given), the growth is 96.6% (inactive). For `COC(=O)C1=C(C)C(=O)CC1` the value was 109% (inactive); for `S=c1nc2[nH]c3ccccc3c2n[nH]1`, 97.4% (inactive).

Regarding `ClCc1cccc2c(CCl)cccc12`, the growth was 63.8% (inactive). For `CS(=O)(=O)c1ccc(/C=C\C(=O)O)cc1` the value was 104% (inactive); for `C/C(=N\N=C(/C)c1cccc([N+](=O)[O-])c1)c1cccc([N+](=O)[O-])c1`, 79.6% (inactive); for `C/C(Cc1ccccc1)=N\O`, 107% (inactive).
